In all, about 68,000 sequences were measured (“fluorescence intensity (a.u.)”: median about 9,100, highest 2% from about 16,000 on). Only a selection was taken, and the highest values are over-represented in it overall.

Chain of OsWRKY34 (Q0JBA9 entry or part of it): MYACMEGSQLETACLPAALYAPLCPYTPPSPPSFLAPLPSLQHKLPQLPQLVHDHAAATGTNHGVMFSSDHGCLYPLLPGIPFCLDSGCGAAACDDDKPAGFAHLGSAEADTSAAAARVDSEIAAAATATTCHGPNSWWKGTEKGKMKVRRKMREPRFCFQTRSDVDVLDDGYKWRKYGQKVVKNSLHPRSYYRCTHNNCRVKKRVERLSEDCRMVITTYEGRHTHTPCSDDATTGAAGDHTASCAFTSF

This assay addresses OsWRKY34 (Oryza sativa, UniProt Q0JBA9 1-250). In words: protein-binding microarray (RPBM); PBS, 2% BSA, 51.3 ng/ul salmon testes DNA, 50 uM zinc acetate, 200 nM TF, 25 C, 1 h; high values mean tight binding. The note with it: protein: recombinant; tags: N-terminal polyhistidine and DsRed monomer fusion (pET32a); label: CyDye5-dUTP incorporated in the synthesized complementary strand; 3' TTTTT single-stranded linker to array surface; dsDNA, one strand shown. A digest of the protocol:
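Transcription factors were made in E. coli BL21-CodonPlus as N-terminal fusions to a polyhistidine tag and DsRed, then purified on Ni–NTA. After primer extension with Cy5-dUTP and blocking with 2% BSA, a custom Agilent array was exposed for 1 h at 25 °C to 200 nM protein in PBS, 2% BSA, salmon testes DNA and 50 µM zinc acetate. Washed arrays were scanned on an Axon 4000B, and the binding signal is per-feature fluorescence intensity in arbitrary units.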
In the case of “GCGTGTTTTTCTACCCGATCGACCTTCTGATTTTGGCTATCGGAGTCACCTAGTGCAG”, the binding signal was 11100 fluorescence intensity (a.u.).
Then “TGATGTCTTATCTCGGGTCTCATCTTTTCGCTTATGCTTACGGAGTCACCTAGTGCAG”, with 8990 fluorescence intensity (a.u.); and “ATCACCTTCACGTTCCGAGATGTGGCACGAATCCCGAGGACGGAGTCACCTAGTGCAG”, with 8070 fluorescence intensity (a.u.).
“CTGTAGTTGCCTTTGTTGGTCTTGGTTTTGCTGTTCTGGTCGGAGTCACCTAGTGCAG”: the binding signal was 9910 fluorescence intensity (a.u.).
Regarding “CTTGATTACCCCGTAGTCAGGTTTGTATGACTAAGCAACCCGGAGTCACCTAGTGCAG”, the binding signal is 8980 fluorescence intensity (a.u.).
Consider “CGCATCTCGTTTTCTCTTTATTTGTTTCTTCTTTCGCTTTCGGAGTCACCTAGTGCAG”, for which the binding signal was 13800 fluorescence intensity (a.u.).
Consider “ACTGTCCACTCACTTTTTCTTCACCCAGGAGACGAAATTTCGGAGTCACCTAGTGCAG”, for which the binding signal was 11200 fluorescence intensity (a.u.).
In the case of “CTCCCTCCGTTTCGAAATGTTTGACGCCGTTGACTTTTTACGGAGTCACCTAGTGCAG”, the binding signal is 15900 fluorescence intensity (a.u.).
Turning to “GAATTTTTTTTTCGTTTTTTTCAATTCGTTATTCTTTTCTCGGAGTCACCTAGTGCAG”, the binding signal was 12300 fluorescence intensity (a.u.).
Take “ATTTAGTTCTCAACATACCCCTTTTCATCTTTTTGTCAGACGGAGTCACCTAGTGCAG”: the binding signal was 8840 fluorescence intensity (a.u.).
For the sequence “CCCGGCGTCCTCCTGCTTCCCACCGCATCGTCGCTCGCCGCGGAGTCACCTAGTGCAG”, the binding signal was 8120 fluorescence intensity (a.u.).
Consider “GATTTCTGTGTTTTTCCTGTGGTCCAATCAAACGGTCATTCGGAGTCACCTAGTGCAG”, for which the binding signal is 12700 fluorescence intensity (a.u.).
On to “AGGCCTCCACGGCTCCACCTCCTTCCGCTTTCGCCTATCCCGGAGTCACCTAGTGCAG”, for which the binding signal is 10000 fluorescence intensity (a.u.).
Turning to “ATCGTTTGGGGTCATTTTCTGCGGTTTGGTGGTGTTGTGCCGGAGTCACCTAGTGCAG”, the binding signal is 11100 fluorescence intensity (a.u.).
Regarding “GCAATACACCTGATTTGATACTTCTTCCGATATAATACTCCGGAGTCACCTAGTGCAG”, the binding signal is 8900 fluorescence intensity (a.u.).
Turning to “ATCTCTTAACCTTTTTCTTATTACCAAACATGCTAACGGTCGGAGTCACCTAGTGCAG”, the binding signal was 8030 fluorescence intensity (a.u.).
As for “ACCGCACAGAGAGGGAGGAGGCGGGGAGGACGGTGAGGGGCGGAGTCACCTAGTGCAG”, the figure is 10500 fluorescence intensity (a.u.); as for “CAGTAATTGTCACTATCTTATTACACATTATTCTGTCCAGCGGAGTCACCTAGTGCAG”, 8060 fluorescence intensity (a.u.); as for “CCCCTATTTTGTTACCTCATTATTCTCGTATTCCCCTTTTCGGAGTCACCTAGTGCAG”, 9810 fluorescence intensity (a.u.).
Then “GGTTTGGGTTCCTCTCTCGTCTCGTCTGTTTTGTTTTCCCCGGAGTCACCTAGTGCAG”, with 21900 fluorescence intensity (a.u.); and “GGTTGCTGTGGTTGGCGAGGTGGGGTGGGGCTTGGAGTAACGGAGTCACCTAGTGCAG”, with 27400 fluorescence intensity (a.u.); and “GTTTGACTATTTTATGCCTTGTAGCTTGAGCTACAGTTCACGGAGTCACCTAGTGCAG”, with 10100 fluorescence intensity (a.u.).
On to “GAGATGGATGTGTGGTGATGGCCTAGGATGTGGGATGGATCGGAGTCACCTAGTGCAG”, for which the binding signal is 8160 fluorescence intensity (a.u.).
For “GCCTTGTCTATTGCCTCAGAAGTTGGTTACCCTGTTGTTGCGGAGTCACCTAGTGCAG”, the binding signal is 8150 fluorescence intensity (a.u.).
With “CATCGAGTAGCCGCCGCCGCCACCTGGTGCTCGTGACGCCCGGAGTCACCTAGTGCAG”, the binding signal is 8670 fluorescence intensity (a.u.).
With “ACCCATCCATCGCCAGCCATGCACACCCTCGCTCTGACGACGGAGTCACCTAGTGCAG”, the binding signal was 8640 fluorescence intensity (a.u.).
For “TAGTCCGTTCTGTTGTCATCTACTACTCTTGTTTGTGTTTCGGAGTCACCTAGTGCAG”, the binding signal was 16100 fluorescence intensity (a.u.).
Then “GATCCGACTCCTACTTCTAACGTAGATTTTCGGCCTTTATCGGAGTCACCTAGTGCAG”, with 8370 fluorescence intensity (a.u.); and “GCTCTCTTCTCGCCGCCTCGGCCTCGCCGCCGTGGCCGCCCGGAGTCACCTAGTGCAG”, with 9500 fluorescence intensity (a.u.).
Consider “TTGACACCGTTAACTTTTTAGCATATGTTTGACCGTTCATCGGAGTCACCTAGTGCAG”, for which the binding signal was 9610 fluorescence intensity (a.u.).
As for “CAATGACCTTTTTTTTTCCTCTCTCTGTTGCTTCCGATATCGGAGTCACCTAGTGCAG”, the binding signal was 8500 fluorescence intensity (a.u.).
As for “GTCAAGAATGTGCTAAAAAGTCAACGGTGTCAAACAGTTTCGGAGTCACCTAGTGCAG”, the figure is 10600 fluorescence intensity (a.u.); as for “ACCATATGCATCTGAATTTGTTCTGAGTATACTCCATTTCCGGAGTCACCTAGTGCAG”, 10600 fluorescence intensity (a.u.); as for “CCACAGCGCCTCCACTGCCTGCAGGGACGCCACCGCTACCCGGAGTCACCTAGTGCAG”, 8450 fluorescence intensity (a.u.).
Then “GCCACCTTTTGTTCCGCAACCGCAATGATTTCTTCTTCTTCGGAGTCACCTAGTGCAG”, with 14800 fluorescence intensity (a.u.).
Turning to “GCATTGGTTGGTGGTTTGGTGACGGCTTCGTTGTAGGCCTCGGAGTCACCTAGTGCAG”, the binding signal is 9760 fluorescence intensity (a.u.).
“CCCACCGTTTCCAAATGTTTGACGCCGTTGACTTTTTATCCGGAGTCACCTAGTGCAG”: the binding signal is 31900 fluorescence intensity (a.u.).
As for “AAATACTCCCTCCGTATTTTAATGTATGACACCGTTGACTCGGAGTCACCTAGTGCAG”, the binding signal was 10300 fluorescence intensity (a.u.).
With “TTTGCTGCTGCTGCTTCTAGGGTTAGGGTTTGGGGTGGGGCGGAGTCACCTAGTGCAG”, the binding signal is 22100 fluorescence intensity (a.u.).
Take “GGGTGGGAGGGAGGGAGTACATGGTAAGGCCATTCAACAGCGGAGTCACCTAGTGCAG”: the binding signal is 20200 fluorescence intensity (a.u.).
Take “GGCGGAGCTCGGGATGTGGGAGGAGGAGGGCTATTTATTCCGGAGTCACCTAGTGCAG”: the binding signal is 14400 fluorescence intensity (a.u.).
For the sequence “CGGAGAAGTCCGGGCAGGCAAGGGGATGGGGATGGGGATGCGGAGTCACCTAGTGCAG”, the binding signal was 12400 fluorescence intensity (a.u.).
With “CACTAATTGATCAATTGCACAACAAATTGCTTGAATAACGCGGAGTCACCTAGTGCAG”, the binding signal is 65500 fluorescence intensity (a.u.).

Values taken from publication PMC7819943, “Rice protein-binding microarrays: a tool to detect cis-acting elements near promoter regions in rice”.
